An excerpt weighted towards active compounds, which were near 7% of everything screened.
KAT2A inh – inhibitors of human GCN5L2 histone acetyltransferase; GCN5L2 HAT assay, ThioGlo1 CoA-SH fluorescence; 390,000 compounds, 0.21% hits; Q92830; Potency, µM (doses to about 58.9 µM), without a hit: at the highest dose activity change, negative = inhibition, actives largely listed as inhibitors; AID 504327; note: potency is the fitted concentration of half-maximal effect; % is set by controls: 0 for no effect and ±100 for the full control effect
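Compounds, pin-transferred from DMSO stocks, meet 20nM GCN5L2 for 15 min before the reaction begins with H3(1-25) peptide (75uM) and acetyl-CoA (70uM). Thiol-reactive ThioGlo1 reports CoA release over 20 min at room temperature.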
HP1b chromo inh – blocks HP1-beta chromodomain binding to methylated histone tails; AlphaScreen HP1-beta / biotin-H3K9me3 peptide binding; Potency, µM (series often up to 114 µM), inactives show at the top dose activity change, negative = inhibition, hits mostly inhibitors; 390,000 compounds, 0.56% hits; AID 540317; note: potency is the fitted concentration of half-maximal effect; nearly all actives have a fitted effect of over 70% in size
Target sequence (P83916 whole entry, looked up): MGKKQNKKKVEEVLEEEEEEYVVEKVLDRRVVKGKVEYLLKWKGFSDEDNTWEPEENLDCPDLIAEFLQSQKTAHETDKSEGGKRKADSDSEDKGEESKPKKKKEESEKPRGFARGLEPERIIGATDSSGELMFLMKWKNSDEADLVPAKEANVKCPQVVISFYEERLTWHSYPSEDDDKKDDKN
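Compound inhibition of the preformed complex between 50 nM HP1-beta and 50 nM biotinylated H3K9me3 peptide was read by AlphaScreen. Buffer was PBS pH 7.4 with 0.01% Tween-20. Incubations ran 30 min at room temperature, with 10 ug/mL donor/acceptor beads.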
JMJD2A Tudor – inhibitors of human JMJD2A Tudor domain. O75164. AlphaScreen JMJD2A-Tudor / H3K4me3 peptide binding. Potency, µM (doses to about 114 µM), without a hit: at the highest dose activity change, negative = inhibition, most hits filed as inhibitors. 390,000 compounds, 4.4% hits. AID 504339; note: potency is the fitted concentration of half-maximal effect; % is set by controls: 0 for no effect and ±100 for the full control effect; nearly all actives have a fitted effect of over 50% in size
PI5P4K alpha inh – inhibitors of human PI5P4K alpha; PI5P4Kalpha enzyme, ADP-Glo luminescence, 60 min; hits give low values; max response, %; 330,000 compounds, 1.2% hits; active = max response of -50% or lower; inconclusive = between -30% and -50%; inactive = -30% or higher; note: value at the top dose of about 77 µM; % is set by controls: 0 for no effect and ±100 for the full control effect
Target sequence (P48426 whole entry, looked up): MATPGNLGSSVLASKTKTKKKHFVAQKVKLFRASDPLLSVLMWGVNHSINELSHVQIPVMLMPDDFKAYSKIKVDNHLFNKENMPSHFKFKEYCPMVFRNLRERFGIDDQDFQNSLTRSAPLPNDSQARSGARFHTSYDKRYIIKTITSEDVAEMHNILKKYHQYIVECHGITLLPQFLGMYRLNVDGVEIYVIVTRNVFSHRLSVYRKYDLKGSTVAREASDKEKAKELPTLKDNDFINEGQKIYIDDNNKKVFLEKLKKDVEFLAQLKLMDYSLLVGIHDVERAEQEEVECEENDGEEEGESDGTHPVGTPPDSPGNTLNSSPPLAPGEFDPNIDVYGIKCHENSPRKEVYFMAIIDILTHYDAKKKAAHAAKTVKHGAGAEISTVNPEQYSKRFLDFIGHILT
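Human PI5P4Kalpha with substrate in 0.038 M HEPES pH 7.4, 0.28 mM EGTA, 0.1% CHAPS, 5% DMSO; reaction started with 5 microM ATP (final), 60 min at room temperature. ADP formed read by ADP-Glo luminescence.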
PLK1 PBD block – blocks phosphopeptide binding to human PLK1 polo-box domain; P53350; Plk1 PBD binding of FITC phosphopeptide, fluorescence polarization; Potency, µM, without a hit: max response, negative = inhibition, hits mostly inhibitors; 360,000 compounds, 2.8% hits; note: potency is the fitted concentration of half-maximal effect; series mostly up to about 57 µM; % is set by controls: 0 for no effect and ±100 for the full control effect; nearly all actives have a fitted effect of over 65% in size
BAZ2B block – blocks human BAZ2B; AID 504333; Potency, µM (titrated, usually from 114 µM), without a hit: at the top dose activity change, negative = inhibition, usual class: inhibitors; 360,000 compounds, 4.4% hits; AlphaScreen BAZ2B-H3K14Ac peptide displacement; note: potency is the fitted concentration of half-maximal effect; % is set by controls: 0 for no effect and ±100 for the full control effect; nearly all actives have a fitted effect of over 60% in size
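BAZ2B 50 nM plus b-H3(5-23)K14Ac 50 nM, PBS pH 7.4/0.01% Tween-20, 30 min RT; compound added (max 110 uM), 30 min RT; streptavidin donor/Ni-chelate acceptor beads 10 ug/mL final, 20 min dark; AlphaScreen read.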
The depositor's hits bear a star; ? = inconclusive; . = no result given; [ ] = remark or other dose. Unless noted, calls come from the whole dose curve; as a rule, active = well fitted curve in the direction sought with a large enough effect; inconclusive = small, poorly fitted or top-dose-only effect, or another doubt; inactive = no such curve, though single readings can be large; an effect the other way counts as inactive or inconclusive.

SMILES	KAT2A inh	HP1b chromo inh	JMJD2A Tudor	PI5P4K alpha inh	PLK1 PBD block	BAZ2B block
COc1ccc(N(CC(=O)NCc2ccccc2Cl)S(=O)(=O)c2c(C)nn(C)c2C)cc1	-0.4%	18.7%	-16.0%	.	.	.
CN1CCN(c2oc(-c3ccccc3F)nc2S(=O)(=O)c2ccc(Cl)cc2)CC1	?	-35.5%	?	6.9	-12.4%	35.5µM*
CCn1c(=O)cc(OCC(=O)NC(C)c2ccc3c(c2)OCCO3)c2ccccc21 (configuration not stated)	-9.8%	?	?	-7.2	26.7µM*	-2.2%
CC(=O)N1CCc2cc(S(=O)(=O)NC(Cc3ccccc3)C(=O)Nc3ccc(C)cc3C)ccc21 (configuration not stated)	-5.4%	13.9%	-21.3%	.	.	.
Cc1cc(OC(C)C(=O)NCc2ccncc2)c2c(C)c(C)c(=O)oc2c1 (configuration not stated)	-5.0%	61.7%	?	-12.0	11.9µM*	-7.1%
Cc1ccc(-c2csc(NC(=O)CSc3nc4ccccc4c(=O)n3CCCN(C)C)n2)cc1	-2.7%	?	44.7µM*	-21.8	-6.0%	?
Cc1ccc(O)c(NC(=O)CCCC(=O)O)c1	-7.1%	14.0%	-8.1%	.	-0.5%	3.0%
CCOC(=O)c1c(C)oc2nc(C)nc(NCCCN3CCN(c4cccc(C)c4)C(C)C3)c12 (configuration not stated)	-0.1%	-1.7%	-24.9%	.	.	?
CCCCC(=O)Nc1ccccc1Oc1ccccc1	2.2%	79.0%	27.2%	-0.5	-5.0%	15.8%
CCN(CC)S(=O)(=O)c1ccc(C(=O)/C=C/c2ccc(-c3ccc([N+](=O)[O-])cc3)o2)cc1	23.8%	26.7%	-5.6%	-17.5	-29.6%	-25.6%
O=C(CSc1nc2ccc(Cl)cc2[nH]1)c1ccc2c(c1)OCO2	-19.7%	21.6%	22.4µM*	.	-2.9%	50.1µM*
CCc1ccc(NC(=O)Cn2nc(C)n3cccc3c2=O)cc1	0.5%	19.4%	5.9%	-1.4	1.2%	-22.6%
CCCCn1c(-c2cccnc2)nc2cc3[nH]c(=O)c(C(C)C)nc3cc21	-0.6%	47.3%	-12.1%	-10.7	-1.9%	-5.8%
CCCCc1n[nH]c2c1/C(=N/OCC)CC(C)(C)C2	-2.6%	41.9%	-10.3%	0.0	3.5%	0.6%
O=S(=O)(Nc1cc(F)ccc1F)c1ccc2[nH]c3c(c2c1)CCCCC3	-7.5%	-25.5%	?	.	.	39.8µM*
O=C(C(O)c1ccc(Br)cc1)N1CCC(Nc2ccc3[nH]ncc3c2)CC1 (configuration not stated)	.	.	.	-19.3	-23.5%	.
CCOC1=C2CN(S(=O)(=O)c3ccc(C)cc3)C(c3cccc(Cl)c3)CC2N(S(=O)(=O)c2ccc(C)cc2)C(c2ccncc2)C1 (configuration not stated)	.	.	.	-8.0	-23.6%	.
NC(=O)COc1ccc(/C=C2\C(=O)ON=C2c2ccccc2)cc1	-10.2%	13.3%	-1.5%	?	2.12µM*	-17.9%
O=C(NCCC1CCCCN1S(=O)(=O)c1ccccc1)C(=O)NCc1ccccn1 (configuration not stated)	-15.1%	21.8%	-16.4%	-10.2	-15.4%	11.1%
COc1ccc(NC2CCCN(C(=O)CCc3cccc(Cl)c3)C2)cc1 (configuration not stated)	-6.9%	?	?	-0.9	-9.2%	35.5µM*
COc1ccc(N2CCN(C(=O)c3ccc(Br)cc3)CC2)c([N+](=O)[O-])c1	3.7%	?	79.4µM*	4.8	-6.6%	25.1µM*
CC(=N\O)/C(CN(C)C)=N/O	.	24.0%	79.4µM*	-2.3	-7.2%	0.4%
Cc1ccc(C(=O)NCC(=O)OCc2cc(=O)n3nc(C4CC4)sc3n2)cc1	-10.9%	29.2%	-2.0%	.	.	-3.2%
COc1cc(C(=O)OCC(=O)N2CCC(C)CC2)cc2c1OCCO2	1.3%	49.5%	-5.1%	-1.1	1.1%	-5.6%
COc1cc(/C=C/C(=O)/C=C(O)/C=C/c2ccc(O)c(OC)c2)ccc1O	-7.7%	-12.5%	?	-22.2	32.0%	?
SMILES	KAT2A inh	HP1b chromo inh	JMJD2A Tudor	PI5P4K alpha inh	PLK1 PBD block	BAZ2B block
CC1(CCc2ccccc2)NC(=O)N(CC(=O)O)C1=O (configuration not stated)	27.3%	28.4%	-10.3%[11.4 µM]	-13.9	23.8µM*	-4.8%
CCOc1cccc2sc(N(CCN(C)C)C(=O)c3cc4ccccc4cc3OC)nc12	-11.6%	-20.4%	44.7µM*	4.3	-14.4%	?
Cc1cnc(C(=O)Nc2nnc(C)s2)cn1	-0.2%	32.6%	1.12µM*	4.1	-3.6%	?
NC(=O)C1CCN(CC(=O)Nc2cc(S(=O)(=O)N3CCOCC3)ccc2N2CCCC2)CC1	-0.9%	19.7%	-7.4%	-1.2	-13.6%	-1.4%
CN(CCOc1ccccc1)CC(=O)Nc1ccc(Cl)cc1[N+](=O)[O-]	-6.8%	25.1µM*	0.794µM*	1.7	1.7%	12.6µM*
COc1ccc(NS(=O)(=O)c2ccc3c(c2)n(C)c(=O)c(=O)n3C)cc1Cl	-4.1%	26.3%	-13.7%	.	.	.
CC1CCN(S(=O)(=O)c2ccc3c(c2)CCN3C(=O)Nc2cccc(Br)c2)CC1	0.5%	22.2%	-4.0%	.	.	1.1%
COc1cc(C#Cc2c(-c3cncn3C)n(C)c3ccc(-c4cnc(OC)nc4)cc23)cc(OC)c1	?	6.7%	?	10.9	-9.7%	50.1µM*
CCNc1nc(NC(C)C)nc(N(C)C#N)n1	-0.3%	28.6%	-11.8%[11.4 µM]	2.6	-1.2%	-2.4%
C=CCn1c(CCC(O)COCCC)n[nH]c1=S (configuration not stated)	0.0%	25.8%	22.4µM*	-6.1	-9.1%	-27.2%
CC(C)(C)n1cnc2cc(NCc3ccccc3O)ccc21	-7.0%	-12.1%	-35.3%	7.5	-8.8%	?
S=C(c1ccc(-c2ccc(Cl)cc2Cl)o1)N1CCCCC1	0.3%	-41.7%	?	2.0	-20.5%	22.4µM*
Cc1nn(-c2ccccc2)c2c1C(c1ccc(O)c(O)c1)N1C(=N2)C(Nc2ccccc2)=Nc2ccccc21 (configuration not stated)	-15.0%	40.1%	-10.1%	-5.4	-5.9%	1.5%
N#CCCCC1(CCCC#N)OCCO1	.	23.4%	-4.2%	1.3	-6.7%	.
O=C1CC(c2ccc(O)c(O)c2)Oc2cc(O)cc(O)c21 (configuration not stated)	-0.7%	-3.6%	79.4µM*	-26.7	2.1%	-10.8%
Cc1ccc(-c2[nH]c(=S)[nH]c(=O)c2C#N)cc1	-17.9%	25.4%	-19.9%	-72.4*	-11.3%	-12.9%
O=C(COC(=O)CSc1cc(Cl)ccc1Cl)NCc1ccc2c(c1)OCO2	-2.4%	-7.2%	-29.6%	-3.1	26.7µM*	1.3%
CC(C)c1ccc(NC(=O)CC2NCCNC2=O)cc1 (configuration not stated)	-0.2%	24.4%	2.2%	.	.	-6.5%

Compound activity: PubChem BioAssay, National Center for Advancing Translational Sciences (NCATS)
